# The whole screen tested about 310,000 compounds, of which about 14,000 (4.5%) showed an effect of 50% or more. The effect is printed as a negative number. This excerpt belongs to a sample that is enriched for strong results.
# Target: human ether-à-go-go-related gene (hERG) potassium channel (human, UniProt Q12809)
# Test: primary screen, population patch clamp on CHO cells stably expressing hERG; higher = less effect of the substance
# 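Note: peak tail current of the secondary pulse compared with the same well before compound.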
# human ether-à-go-go-related gene (hERG) potassium channel, sequence (Q12809 whole entry, looked up): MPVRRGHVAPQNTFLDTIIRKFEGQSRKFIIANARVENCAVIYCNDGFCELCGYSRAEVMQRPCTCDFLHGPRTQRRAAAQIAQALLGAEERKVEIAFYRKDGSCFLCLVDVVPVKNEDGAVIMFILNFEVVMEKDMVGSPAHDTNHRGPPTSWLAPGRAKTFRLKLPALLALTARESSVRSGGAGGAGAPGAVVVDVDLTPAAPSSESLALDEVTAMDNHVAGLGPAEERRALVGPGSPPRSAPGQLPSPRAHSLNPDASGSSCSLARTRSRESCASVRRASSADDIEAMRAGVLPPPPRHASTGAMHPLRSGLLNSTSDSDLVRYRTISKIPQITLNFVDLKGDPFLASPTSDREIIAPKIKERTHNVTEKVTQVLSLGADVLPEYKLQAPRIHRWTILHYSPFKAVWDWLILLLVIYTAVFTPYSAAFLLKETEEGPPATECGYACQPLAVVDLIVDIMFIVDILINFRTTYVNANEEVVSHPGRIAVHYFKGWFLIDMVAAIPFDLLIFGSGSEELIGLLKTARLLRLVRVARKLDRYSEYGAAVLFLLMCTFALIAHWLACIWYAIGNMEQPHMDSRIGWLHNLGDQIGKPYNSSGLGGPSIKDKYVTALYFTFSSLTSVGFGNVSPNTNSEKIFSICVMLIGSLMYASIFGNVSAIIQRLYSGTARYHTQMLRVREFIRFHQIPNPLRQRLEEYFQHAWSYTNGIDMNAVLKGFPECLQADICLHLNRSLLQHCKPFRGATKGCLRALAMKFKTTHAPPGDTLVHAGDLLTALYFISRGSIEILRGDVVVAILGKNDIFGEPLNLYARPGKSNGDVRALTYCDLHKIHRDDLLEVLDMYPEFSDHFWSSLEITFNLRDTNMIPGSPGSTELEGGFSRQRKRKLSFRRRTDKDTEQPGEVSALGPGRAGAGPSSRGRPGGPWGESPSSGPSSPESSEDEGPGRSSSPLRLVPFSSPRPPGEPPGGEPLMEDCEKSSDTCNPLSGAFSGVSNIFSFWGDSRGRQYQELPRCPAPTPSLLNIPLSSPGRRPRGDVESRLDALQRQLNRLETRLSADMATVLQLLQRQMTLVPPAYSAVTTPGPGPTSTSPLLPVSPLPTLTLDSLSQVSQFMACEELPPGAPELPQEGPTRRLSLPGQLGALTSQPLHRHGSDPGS
row,SMILES,"hERG current change (%, negative = inhibition) at 10uM"
1,Cc1ccccc1NC(=O)CCC(=O)N/N=C/c1c[nH]c2ccccc12,2.16%
2,Cl.O=C1CSC(c2ccc([N+](=O)[O-])cc2)N1CCN1CCCCC1 (stereo not shown),-94.9%
3,CC(C)C[C@@H](C(=O)NC1CCN(Cc2ccccc2)CC1)N1C(=O)N2CCc3c([nH]c4ccccc34)[C@@]2(C)C1=O,-53.2%
4,CN(CCc1ccccn1)C(=O)c1cccnc1Oc1ccc(Cl)cc1,-19.5%
5,COc1ccc(-n2cc(CNCc3cnc4ccccn34)c(-c3cccc(F)c3)n2)cc1,-30.2%
6,COc1ccc2c(c1)C1C=CCC1C(c1cc3c(cc1Br)OCO3)N2 (stereo not shown),1.4%
7,COc1ccc(C(=O)NCCCn2ccnc2)cc1[N+](=O)[O-],-8.22%
8,NS(=O)(=O)c1ccc(CCNC(=O)c2ccc(OCC3CCCO3)cc2)cc1 (stereo not shown),19.9%
9,CCN1CCCC1CNC(=O)c1[nH]c2ccc(OC)cc2c1C (stereo not shown),-51.2%
10,C/C=C/c1ccc(OCCCCNCc2ccco2)c(OC)c1.O=C(O)C(=O)O,-72.9%
11,Cc1ccccc1SCC(=O)N1CCN(c2ccc(C(F)(F)F)cn2)CC1,-38%
12,CC(=O)N1c2ccc(N=Cc3cc(Br)cc(Br)c3O)cc2CC1C (stereo not shown),2.6%
13,COC(C/C=C\C(=O)[C@H](C)OCc1ccccc1)OC,9.66%
14,O=C(OCc1ccccc1)/C(=C/c1cccc([N+](=O)[O-])c1)NC(=O)c1ccco1,-63.3%
15,CCOC(=O)c1ccc(NC(=S)N2CCC(O)CC2)cc1,18%
16,O=C(NCC1CCCN(C(=O)c2cc(Cl)ccc2F)C1)c1ccc(F)cc1 (stereo not shown),-6.65%
17,C[C@@H](NC(=O)c1nc[nH]c1C(=O)NC1CCN(C(=O)OC(C)(C)C)CC1)c1ccccc1,-14.4%
18,COC(=O)c1ccccc1NC(=O)c1ccc2c(c1)OCCO2,1.86%
19,COC(=O)CN(C)C(=O)c1ccc(OC)c(OC2CCN(C(C)C)CC2)c1,13.1%
20,Cc1ccc(-n2nc3c(c2NC(=O)CC(C)C)CS(=O)(=O)C3)c(C)c1,25%
21,CCN(c1ccccc1)S(=O)(=O)c1ccc(C(=O)Nc2ccncc2)cc1,-68.7%
22,O=C(CCCC(=O)N/N=C\c1ccccn1)N/N=C\c1ccccn1,2.44%

row,SMILES,"hERG current change (%, negative = inhibition) at 10uM"
1,CC1=NN(c2cccc(F)c2)C(=O)/C1=C/c1ccc(N(C)C)cc1,6.38%
2,Cn1c(CCN2CCCC2)nc2cc(NS(=O)(=O)c3ccccc3)ccc21,-40.9%
3,Br.CCOC(=O)c1c(CSC(=N)N)n(C)c2cc(Br)c(OC(C)=O)cc12,-68.7%
4,COc1ccc(NC(=O)C2Cc3cccc(OC)c3O/C2=N\O)cc1 (stereo not shown),6.66%
5,Cn1c(=O)n(Cc2ccco2)c(=N)c2c3c(sc21)CCCC3,-31.4%
6,CCC(=O)Nc1ccc(NC(=O)c2cccc3ccccc23)cc1,23.9%
7,O=C1C=C(O)C(n2cncn2)C(c2ccc3c(c2)OCO3)C1 (stereo not shown),17.1%
8,CCCc1cc(=O)[nH]c(SCC(=O)N(CC)Cc2ccccc2)n1,7.9%
9,Cc1c(C#N)c2ccccc2n1CC(=O)NCCc1c[nH]c2ccccc12,-2.5%
10,CCc1ccccc1NC(=O)C1CCCN1S(=O)(=O)c1ccc2c(c1)n(C)c(=O)c(=O)n2C (stereo not shown),-3.91%
11,COc1cccc(NC(=O)C2(S(=O)(=O)c3ccc(Cl)cc3)CC2)c1,-15.9%
12,O=C(CCC(=O)c1cccs1)Nc1ccccc1F,3.01%
13,CC(C)[C@H](NC(=O)c1ccco1)C(=O)NCc1ccccc1,25.1%
14,O=C(NC1CCCN(Cc2ccc(Cl)cc2)C1)c1ccoc1 (stereo not shown),-50.1%
15,CN1CCN(C(=O)/C=C/c2ccccc2)CC1,4.5%
16,Cc1ccc(CNC(=O)CSc2nc3c(sc4ccccc43)c(=O)n2CCCN2CCCC2)cc1,-82.8%
17,Cc1ccc(S(=O)(=O)N(Cc2ccc(F)cc2)Cc2ccco2)cc1,2.28%
18,COc1ccc2cc(CN(CC3CCCO3)S(=O)(=O)c3ccccc3Cl)c(=O)[nH]c2c1 (stereo not shown),-36.7%
19,Cc1noc(C)c1C(=O)Nc1ccccc1C(=O)NCCc1ccccc1,8.93%
20,COCCCNC(=O)c1ccc(N(C)S(=O)(=O)c2ccc(OC)cc2)cc1,-20.6%
21,CCN(CC)CC#CC(O)(c1ccccc1)c1ccccc1,-42.5%

# Source: PMC4336329 (PLoS ONE, 2015)
